# In PubChem BioAssay AID684 (PCMD, 2007):
# About 95 (0.2%) of roughly 62,000 compounds were called active. The sample holds actives, similar compounds and a random draw of the others, so the mix is not that of the screen. Unmarked numbers belong to inactive results. Rule as the data show it: active = inhibition above about 20% (passing the limit was not always enough); inactive = the rest.
# Molecular target: Coagulation factor XII (Homo sapiens) (UniProt P00748)
# Assay: human factor XIIa inhibitors, primary screen, biochemical, pooled compound mixtures, fluorogenic substrate (AID 684);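 also: 0% = enzyme without compound and 100% = no enzyme blank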
# Details: purified FXIIa, at 5 µM, active compounds read high
# Chain of Coagulation factor XII (Homo sapiens) (P00748 20-372 limits assumed): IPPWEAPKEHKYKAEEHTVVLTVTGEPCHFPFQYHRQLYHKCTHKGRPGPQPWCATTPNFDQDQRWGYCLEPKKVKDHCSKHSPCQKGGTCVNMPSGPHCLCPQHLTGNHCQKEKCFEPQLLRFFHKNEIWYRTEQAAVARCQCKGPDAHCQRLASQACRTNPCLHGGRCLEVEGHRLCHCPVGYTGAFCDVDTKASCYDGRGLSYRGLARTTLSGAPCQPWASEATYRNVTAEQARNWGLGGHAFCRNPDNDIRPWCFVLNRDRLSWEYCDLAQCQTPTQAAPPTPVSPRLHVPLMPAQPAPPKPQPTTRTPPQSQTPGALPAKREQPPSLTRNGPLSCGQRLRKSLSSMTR
# Chain of Coagulation factor XII (Homo sapiens) (P00748 373-615 limits assumed): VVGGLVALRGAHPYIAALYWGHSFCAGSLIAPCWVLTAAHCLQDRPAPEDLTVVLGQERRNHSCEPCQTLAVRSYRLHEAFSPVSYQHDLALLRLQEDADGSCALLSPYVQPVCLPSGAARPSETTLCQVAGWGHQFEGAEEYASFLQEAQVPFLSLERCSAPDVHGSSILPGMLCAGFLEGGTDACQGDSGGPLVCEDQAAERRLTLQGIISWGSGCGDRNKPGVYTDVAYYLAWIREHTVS
row,Structure (SMILES),inhibition
1,CN(C)CCOC(=O)C(c1ccccc1)C1(O)CCCC1 (stereo not drawn),2.14%
2,CCCNC(=O)C1CC(=O)N(c2ccc(OCC(=O)Nc3cccc(C)c3C)cc2)C1 (stereo not drawn),4.39%
3,CC(=O)NCC(=O)N(C)C(C(=O)Nc1ccc2c(c1)OCCO2)c1ccccc1 (stereo not drawn),16.7%
4,Cc1noc(C)c1C(=O)NC(C)c1ccc2c(c1)OCO2 (stereo not drawn),4.17%
5,COCCNC(=O)COc1ccc(C)c(C)c1,1.93%
6,C=CCNC(=O)CSc1nc2sc(C)c(C)c2c(=O)[nH]1,7.21%
7,Cc1ccc2cccc(O)c2[n+]1[O-],6.81%
8,COc1ccccc1N1CCN(C(=O)c2c(-c3c(Cl)cccc3Cl)noc2C)CC1,-18.6%
9,CC(C)C[C@H](NC(=O)NCCc1ccc(Cl)cc1)C(=O)O,5.46%
10,CCOC(=O)c1cc2occc2n1CC(=O)N1CCN(C(=O)c2ccco2)CC1,9.63%
11,CCOC(=O)CCC(=O)OCC(=O)NC(C)C1CC2CCC1C2 (stereo not drawn),20.1%
12,Cc1cc2ccccc2n2c(SCC(=O)N3CCN(C(=O)c4ccco4)CC3)nnc12,-6.12%
13,CC(NC(=O)c1ccc(Cl)cc1)C(=O)N1CCCCC1 (stereo not drawn),6.69%
14,Cc1ccn2cc(-c3nonc3C)cc2c1,9.55%
15,CCCn1c(C(O)c2ccc(OCC)cc2)nc2ccccc21 (stereo not drawn),4.63%
16,Cc1nn(-c2ccccc2)c(CC(C)(C)C(=O)O)c1C(=O)O,-11.5%
17,CC(=O)Cc1nsc(NC(=O)c2csc3c2CCCC3)n1,-19%
18,CCOC(=O)c1sc(NC(=S)n2cc(C)cn2)c(C(=O)OCC)c1C,7.4%
19,O=C1CCC(=O)N1CCOP1(=O)COc2ccccc2OC1,2.03%
20,COc1ccc(N2C(=O)C3CCCN3C2c2cc(OC)c(OC)cc2OC)cc1 (stereo not drawn),-16.1%
21,COc1ccccc1NC(=O)c1ccc(C)s1,-2.31%
22,CC(C)Cn1c(CN(Cc2ccccc2)Cc2ccccc2)nc2c1c(=O)n(C)c(=O)n2C,2.03%
23,Cc1ccc(SCc2cc(=O)[nH]c(N3CCCCC3)n2)cc1,3.87%
24,CC(C)CCNc1nc(N2CCCC2)c2c(c1C#N)CCN(C)C2,-51.8%
25,CCCN(c1ccc(C(C)C)cc1)S(=O)(=O)c1c(C)[nH]c(=O)[nH]c1=O,-19%
26,Cc1ccc(-n2ncc3c(N4CCN(c5ccc(F)cc5)CC4)ncnc32)c(C)c1,2.92%
27,Cc1ccc(C(c2sc3nc(C)nn3c2O)N2CCN(c3ccc(F)cc3)CC2)cc1 (stereo not drawn),3.33%
28,Cc1cc(N(C)C)cc(C)[n+]1[O-],-12%
